{"source": "the supplement of paper PMC13094657", "key": {"[1]": {"tested_on": "MDA-MB-231", "test": "cell viability relative to vehicle unstimulated control (fraction); higher = more viable cells", "conditions": "pre-treatment time: 18 h then 24 h IFNg/TNF"}, "[2]": {"tested_on": "MDA-MB-231", "test": "kynurenine production, fold change vs DMSO IFNg/TNF control; higher = more kynurenine produced (less inhibition)", "conditions": "pre-treatment time: 18 h then 24 h IFNg/TNF", "how_it_was_run": "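In 96-well plates, MDA-MB-231 cells (7 × 10^4/well) were given 24 h to settle, pre-treated for 18 h with each natural product in 0.1% DMSO, and stimulated for 24 h with IFNγ (1 U/ml) and TNF (6.25 ng/ml) at 37°C. Supernatants were processed with trichloroacetic acid and p-dimethylaminobenzaldehyde and read at 492 nm against 0–100 μM standards. In the first screening round, kynurenine production, as fold change over same-plate cytokine-stimulated vehicle wells, was averaged over duplicate plates.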"}}, "note": "Counter-ions that a name gives are not always drawn. ± gives the standard deviation of the averaged measurements.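 Wherever cell viability relative to vehicle unstimulated control is given: viability of the cells left after supernatant collection, read with Deep Blue dye added for 4 h, as absorbance at 570 nm minus 600 nm.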", "data": [{"smiles": "C=C(C)[C@@H]1CC[C@]2(C(=O)O)CC[C@]3(C)[C@H](CC[C@@H]4[C@@]5(C)CC[C@H](O)C(C)(C)[C@@H]5CC[C@]43C)[C@@H]12", "note": "[Betulinic acid] (compound dose: 10 uM)", "values": [{"measurement": "cell viability", "setting": "[1]", "value": "0.993 ± 0.044"}, {"measurement": "kynurenine production", "setting": "[2]", "value": "0.949 ± 0.051"}]}, {"smiles": "CC(=O)OC1C2C(OC(=O)c3ccccc3)C(C)CC2(OC(C)=O)C(=O)C(C)=CC2C(CCC13CO3)C2(C)C", "note": "(configuration not stated) [Euphorbia factor L25] (compound dose: 10 uM)", "values": [{"measurement": "cell viability", "setting": "[1]", "value": "1.057 ± 0.0038"}, {"measurement": "kynurenine production", "setting": "[2]", "value": "0.911 ± 0.07"}]}, {"smiles": "C[C@H](CCC(=O)NCC(=O)O)[C@H]1CC[C@H]2[C@@H]3[C@H](O)C[C@@H]4C[C@H](O)CC[C@]4(C)[C@H]3CC[C@]12C", "note": "[Glycochenodeoxycholic acid (sodium salt)] (compound dose: 10 uM)", "values": [{"measurement": "cell viability", "setting": "[1]", "value": "0.956 ± 0.082"}, {"measurement": "kynurenine production", "setting": "[2]", "value": "0.955 ± 0.14"}]}, {"smiles": "C=C1C(=O)O[C@H]2C[C@@H](C)[C@@H]3CCC(=O)[C@@]3(C)[C@@H](OC(C)=O)[C@H]12", "note": "[Ergolide] (compound dose: 10 uM)", "values": [{"measurement": "cell viability", "setting": "[1]", "value": "0.992 ± 0.072"}, {"measurement": "kynurenine production", "setting": "[2]", "value": "0.246 ± 0.13"}]}, {"smiles": "C=C1CC[C@H]2[C@@H](/C=C(\\C)C(=O)[C@@]3(OC(C)=O)C[C@H](C)[C@H](OC(=O)c4cccnc4)[C@@H]3[C@H]1OC(C)=O)C2(C)C", "note": "[Euphorbia factor L8] (compound dose: 10 uM)", "values": [{"measurement": "cell viability", "setting": "[1]", "value": "1.1 ± 0.075"}, {"measurement": "kynurenine production", "setting": "[2]", "value": "0.89 ± 0.083"}]}, {"smiles": "C=C1C(=O)O[C@@H]2/C=C(\\C)[C@@H](OC(C)=O)C/C=C(\\COC(C)=O)C[C@@H](OC(=O)/C(C)=C/CO)[C@@H]12", "note": "[Eupalinolide B] (compound dose: 10 uM)", "values": [{"measurement": "cell viability", "setting": "[1]", "value": "0.899 ± 0.057"}, {"measurement": "kynurenine production", "setting": "[2]", "value": "0.26 ± 0.0058"}]}, {"smiles": "CC(=O)OCC1=C[C@@H]2OC(=O)C3=CO[C@@H](O[C@@H]4O[C@H](CO)[C@@H](O)[C@H](O)[C@H]4O)[C@H]1[C@@H]32", "note": "[Asperuloside] (compound dose: 10 uM)", "values": [{"measurement": "cell viability", "setting": "[1]", "value": "0.983 ± 0.03"}, {"measurement": "kynurenine production", "setting": "[2]", "value": "0.923 ± 0.15"}]}, {"smiles": "Cc1ccc(C(C)C)cc1O", "note": "[Carvacrol] (compound dose: 10 uM)", "values": [{"measurement": "cell viability", "setting": "[1]", "value": "1.06 ± 0.036"}, {"measurement": "kynurenine production", "setting": "[2]", "value": "0.855 ± 0.035"}]}, {"smiles": "C[C@@H]1O[C@@H](O[C@H]2[C@H](O[C@H]3CC[C@@]4(C)[C@@H](CC[C@]5(C)[C@@H]4CC=C4[C@@H]6CC(C)(C)CC[C@]6(C(=O)O)CC[C@]45C)[C@]3(C)CO)OC[C@H](O)[C@@H]2O)[C@H](O)[C@H](O)[C@H]1O", "note": "[alpha-Hederin] (compound dose: 10 uM)", "values": [{"measurement": "cell viability", "setting": "[1]", "value": "0.932 ± 0.067"}, {"measurement": "kynurenine production", "setting": "[2]", "value": "0.875 ± 0.14"}]}, {"smiles": "CC(C)(O)CCC(=O)[C@](C)(O)C1[C@H](O)C[C@@]2(C)[C@@H]3CC=C4[C@@H](C[C@H](O)[C@@H](O)C4(C)C)[C@]3(C)C(=O)C[C@]12C", "note": "(some centres not stated) [Cucurbitacin IIb] (compound dose: 10 uM)", "values": [{"measurement": "cell viability", "setting": "[1]", "value": "0.943 ± 0.021"}, {"measurement": "kynurenine production", "setting": "[2]", "value": "0.826 ± 0.27"}]}, {"smiles": "CC(=O)O[C@@H]1[C@@H](O)[C@H](O[C@H]2CC[C@]34C[C@]35CC[C@]3(C)[C@@H]([C@@]6(C)CC[C@@H](C(C)(C)O)O6)[C@@H](O)C[C@@]3(C)[C@@H]5C[C@H](O[C@@H]3O[C@H](CO)[C@@H](O)[C@H](O)[C@H]3O)[C@H]4C2(C)C)OC[C@H]1O", "note": "[Isoastragaloside II] (compound dose: 10 uM)", "values": [{"measurement": "cell viability", "setting": "[1]", "value": "0.99 ± 0.011"}, {"measurement": "kynurenine production", "setting": "[2]", "value": "0.968 ± 0.029"}]}, {"smiles": "CCCCCCCCCC(=O)O[C@@H]1[C@@H](C)[C@@]2(O)[C@@H](C=C(COC(=O)Cc3ccc(O)c(OC)c3)C[C@]3(O)C(=O)C(C)=C[C@@H]23)[C@@H]2C(C)(C)[C@]12OC(=O)CCCCCCCCC", "note": "[Phorbol 12,13-didecanoate 20-homovanillate] (compound dose: 10 uM)", "values": [{"measurement": "cell viability", "setting": "[1]", "value": "1 ± 0.024"}, {"measurement": "kynurenine production", "setting": "[2]", "value": "0.74 ± 0.024"}]}, {"smiles": "CC1C(=O)OC2C(O)C34C5CC(C(C)(C)C)C36C(OC(=O)C6O)OC4(C(=O)O5)C12O", "note": "(configuration not stated) [Ginkgolide B] (compound dose: 10 uM)", "values": [{"measurement": "cell viability", "setting": "[1]", "value": "0.9 ± 0.12"}, {"measurement": "kynurenine production", "setting": "[2]", "value": "1.18 ± 0.033"}]}, {"smiles": "C=C1[C@H](OC(=O)C(C)C)[C@@H](O)[C@@H](OC(C)=O)C(C)(C)/C=C/[C@H](C)[C@H](OC(C)=O)[C@@]2(O)C[C@@](C)(OC(C)=O)[C@H](OC(=O)c3ccccc3)[C@@H]2[C@H]1OC(C)=O", "note": "[Jatrophane 4] (compound dose: 10 uM)", "values": [{"measurement": "cell viability", "setting": "[1]", "value": "1.1 ± 0.017"}, {"measurement": "kynurenine production", "setting": "[2]", "value": "0.7528 ± 0.0061"}]}, {"smiles": "CC(=O)OC/C=C(C)/C=C/C=C(C)/C=C/C1=C(C)CCCC1(C)C", "note": "[Retinyl acetate] (compound dose: 10 uM)", "values": [{"measurement": "cell viability", "setting": "[1]", "value": "0.9487 ± 0.0087"}, {"measurement": "kynurenine production", "setting": "[2]", "value": "0.753 ± 0.084"}]}, {"smiles": "C=C1C[C@@]23CC[C@H]4[C@@](C)(CCC[C@@]4(C)C(=O)O[C@@H]4O[C@H](CO)[C@@H](O)[C@H](O[C@@H]5O[C@H](CO)[C@@H](O)[C@H](O)[C@H]5O)[C@H]4O[C@@H]4O[C@H](CO)[C@@H](O)[C@H](O)[C@H]4O)[C@@H]2CC[C@]1(O[C@@H]1O[C@H](CO)[C@@H](O)[C@H](O[C@@H]2O[C@H](CO)[C@@H](O)[C@H](O)[C@H]2O)[C@H]1O[C@@H]1O[C@H](CO)[C@@H](O)[C@H](O)[C@H]1O)C3", "note": "[Rebaudioside M] (compound dose: 10 uM)", "values": [{"measurement": "cell viability", "setting": "[1]", "value": "0.939 ± 0.012"}, {"measurement": "kynurenine production", "setting": "[2]", "value": "0.742 ± 0.12"}]}]}
